Structures are written as SMILES. Screen size: about 2,300 compounds; about 1,500 (65%) were called active. No rule for the calls is given here. The set was probably picked from earlier hits. Only a sample is shown.

The nature of the assay: PubChem AID 2252. To be noted: THP-1 viability, CellTiter-Glo luminescence, 72 h; min viability: minimum viability across concentrations, concentration not given here; series mostly up to 50 µM. In general terms: In ATP-based viability assays light output follows the ATP content of the culture.
As for `COCCn1nnnc1C(c1cccc(OC)c1OC)N1CCN(C2CCCCC2)CC1` (centres undefined), the compound was called inactive. `O=C(O)C1CCCCC1C(=O)NCCc1ccncc1` (centres undefined): the result was inactive.

Consider `O=C(Nc1nccs1)c1ccc(Cl)cc1[N+](=O)[O-]`, for which the result was inactive. To `Cc1ccc2c(c1)C1CN(C)CCC1N2C(=O)COc1ccccc1F` (centres undefined) belongs “inactive”. To `CCc1nc(C)ccc1OCC(=O)NCCCN(C)C` belongs “inactive”; to `CN1C(=O)NC(c2cccc(O)c2)C(C(=O)c2cccs2)C1(O)C(F)(F)F` (centres undefined), “inactive”. To `Cc1cccc(N2C(=O)CS/C2=N\NC(=O)c2ccc(Br)cc2)c1C` belongs “inactive”. For the compound `N#Cc1nc(Cc2cccc3ccccc23)oc1NCCCN1CCOCC1`, the compound was classed as inactive. To `Cc1ccc(/C=N/NC(=O)Cc2cccn2C)cc1` belongs “inactive”; to `O=C(Cc1ccccc1)NCC(=O)Nc1cccc(Cl)c1`, “inactive”. To `CC(=O)c1ccc(NC(=O)CN2CCCCCC2)cc1` belongs “inactive”. To `CSC(=Nc1ccc(Cl)cc1)N[n+]1ccccc1` belongs “inactive”; to `CC(=O)Nc1ccc(S(=O)(=O)Nc2nc3ccccc3nc2Nc2cccc(S(N)(=O)=O)c2)cc1`, “inactive”. For `COCCNC(=O)c1cccc(OC2CCN(Cc3ccccc3C)CC2)c1`, the result was inactive.

Turning to `Cc1ccc(C(=O)N/N=C\c2sccc2C)cn1`, the outcome was inactive.

On to `CN(C)CCCOC(=O)c1sc2ccccc2c1Cl`, for which the compound was classed as inactive. To `COc1c2ccccc2nc2ccccc12` belongs “inactive”. To `CCn1cc(C(=O)O)c(=O)c2cc(F)c(N3CCN(C(=S)NC(=O)c4ccc(Br)cc4)CC3)cc21` belongs “inactive”; to `O=C(NCc1ccccc1)N[C@@H](Cc1c[nH]c2ccccc12)C(=O)O`, “inactive”. Take `CCn1cc(C(=O)NCCO)c(=O)c2cc(F)c(N3CCN(C)CC3)cc21`: the compound was classed as inactive. For `CCn1nnnc1NCc1cccc(Cl)c1`, the outcome was inactive. To `O=C(O)c1cn(-c2ccc(F)cc2)c2cc(Cl)c(F)cc2c1=O` belongs “inactive”; to `COc1cccc(NC(=O)CSc2nncn2-c2ccccn2)c1`, “inactive”. To `O=C(NC1CC1)C1CCN(C2CCN(C(=O)Cc3ccc(F)cc3)CC2)CC1` belongs “inactive”; to `O=C(NC(CO)C(O)c1ccc([N+](=O)[O-])cc1)C(Cl)Cl` (centres undefined), “inactive”; to `CN1CCCN(S(=O)(=O)c2ccc3ccccc3c2)CC1`, “inactive”. To `NS(=O)(=O)OCCCc1ccc(C(F)(F)F)cc1` belongs “inactive”; to `N#CCC(=O)N/N=C/c1ccccc1Cl`, “inactive”; to `COc1ccc(-c2nc3ccc(C(=O)NCC(OC)OC)cc3nc2-c2ccc(OC)cc2)cc1`, “inactive”. As for `Cc1cc(C)c(S(=O)(=O)Nc2ccccc2C(=O)OCC(=O)NCc2ccccc2)c(C)c1`, the compound was classed as inactive.

Take `CCOC(=O)c1cccc(NC(=O)c2cccs2)c1`: the result was inactive. To `Cc1ccc(NC(=O)c2cc(NC(=O)CCCC(=O)O)ccc2Cl)cc1Cl` belongs “inactive”; to `O=C(CCCOc1ccc(Cl)cc1Cl)NNC(=O)C1CCC1`, “inactive”; to `CCCCN1/C(=C/c2cccc[n+]2C)Sc2cc(NC(C)=O)ccc21`, “inactive”. To `CC(C)CC(=O)N1CCN(C(=O)CCC2CCCC2)CC1` belongs “inactive”; to `O=C(NCc1cccnc1)C1c2ccccc2C(=O)N1Cc1ccccc1` (centres undefined), “inactive”; to `O=Cc1ccc(O)cc1O`, “inactive”. To `CCC(C)NC(=O)c1cn(CC)c2cc(N3CCN(C)CC3)c(F)cc2c1=O` (centres undefined) belongs “inactive”; to `Cc1ccn2cc(-c3ccc4c(c3)NC(=O)CO4)nc2c1`, “inactive”; to `O=C(CN(C(=O)CNS(=O)(=O)c1ccccc1)C1CCCC1)NCc1ccco1`, “inactive”. In the case of `O=c1[nH]cc(N=Cc2cc([N+](=O)[O-])ccc2O)c(=O)[nH]1`, the compound was called inactive. To `CC(Sc1nc2ccccc2o1)C(=O)O` (centres undefined) belongs “inactive”; to `Cc1cc(C)cc(CSc2nnc(C)c(=O)[nH]2)c1`, “inactive”; to `CCCCN(C)C(=O)c1ccc(S(=O)(=O)N2CCOCC2)cc1`, “inactive”.

Turning to `COc1ccc(-c2nnn(-c3ccc(Cl)cc3Cl)c2N)cc1`, the outcome was inactive. As to `Cc1cc(C)c2c(N)c(C(=O)c3ccc(Cl)c(Cl)c3)sc2n1`, the outcome was inactive. To `Cn1c(-c2ccc(CN3CCCCC3)o2)nc2ccccc21` belongs “inactive”; to `O=C(NCC1CCCO1)c1cc2ccccc2oc1=O` (centres undefined), “inactive”; to `CN(C)C(=O)CSc1nnc(Cc2ccc([N+](=O)[O-])cc2)o1`, “inactive”. `CSc1nc2ccc(Cl)cc2[nH]1`: the compound was called inactive. To `Cn1cc(S(=O)(=O)NCC2CCCO2)c(=O)n(C)c1=O` (centres undefined) belongs “inactive”. Turning to `CN1C2=CC=CC=CC2=[N+](C)C12C=CC(=[N+]([O-])[O-])C=C2[N+](=O)[O-]` (centres undefined), the compound was called inactive. For `Cc1cc(N2CCCCC2)c(F)cc1[N+](=O)[O-]`, the outcome was inactive. To `O=C(N/N=C/c1ccc(-c2ccc(Br)cc2)o1)c1ccc2c(c1)OCO2` belongs “inactive”; to `Cc1ccc(-n2ncc3c(=O)[nH]cnc32)c(C)c1`, “inactive”; to `CC(=O)N1CSCC1C(=O)N1CCN(c2ccc(N3CCOCC3)nn2)CC1` (centres undefined), “inactive”. To `CCCCNC(=O)NS(=O)(=O)c1ccc(C(=O)OC)o1` belongs “inactive”; to `O=C(c1cccs1)N1CCC(N2CCN(c3ccccc3)CC2)CC1`, “inactive”. To `N#Cc1c(/N=C/c2cccs2)sc2c1CCCCC2` belongs “inactive”; to `Cc1ccc(NC(=O)CCNC(=O)c2ccccc2)cc1F`, “inactive”; to `Cc1c(/C=N/NC(=O)c2sc3ccccc3c2Cl)cnn1C`, “inactive”.

With `Cc1cc(C)cc(N(C(=O)CNC(=O)c2cccs2)C(C(=O)NC2CCCC2)c2cccnc2)c1` (centres undefined), the outcome was inactive. To `CC(C)OC(=O)Cn1c(=O)sc2ccccc21` belongs “inactive”. To `CC(=O)Nc1cccc(NS(=O)(=O)Cc2ccc(Cl)cc2)c1` belongs “inactive”. As to `COc1ccc(C(=O)NNS(=O)(=O)c2ccccc2)cc1OC`, the call was inactive. `O=C(NCc1ccccc1)c1ccc(CNc2c(N3CCCC3)c(=O)c2=O)cc1`: the compound was called inactive. To `C[C@H]1COc2c(N3CCN(C)CC3)c(F)cc3c(=O)c(C(=O)O)cn1c23` belongs “inactive”. To `CCCCc1cc(=O)oc2cc(C)cc(OCC(=O)NCC3CCC(C(=O)O)CC3)c12` (centres undefined) belongs “inactive”; to `Cc1ccc(CNC(=O)CCC(=O)Nc2nnc(C)s2)cc1`, “inactive”; to `CCOc1cc(S(=O)(=O)N2CCN(CC)CC2)ccc1Cl`, “inactive”. To `O=C(NCc1ccc2c(c1)OCO2)c1ccc2c(c1)C(=O)N(Cc1cccnc1)C2=O` belongs “inactive”; to `CCOC(=O)C1CCN(C(=O)CCc2nc3ccccc3[nH]2)CC1`, “inactive”.

Turning to `NS(=O)(=O)c1ccc(CCNS(=O)(=O)c2cccc(C(=O)O)c2)cc1`, the outcome was inactive.

Turning to `O=C(NC(=O)c1ccccc1)OCC1CCCN2CCCCC12` (centres undefined), the result was inactive.

For the origin of these results see PubChem BioAssay AID2252 (Southern Research Specialized Biocontainment Screening …, 2010).
